Source: PubChem (National Center for Advancing Translational Sciences (NCATS))
The list is not random: actives were taken first. Their share in the collection is about 10%.
JMJD2A Tudor – inhibitors of human JMJD2A Tudor domain; O75164; AlphaScreen JMJD2A-Tudor / H3K4me3 peptide binding; Potency, µM (top dose mostly 114 µM), inactives show top-dose activity change, negative = inhibition, most hits filed as inhibitors; 390,000 tested, 4.4% active; AID 504339; note: potency is the fitted concentration of half-maximal effect; % is set by controls: 0 for no effect and ±100 for the full control effect; nearly all actives have a fitted effect of over 50% in size
G9a inh – inhibitors of human histone lysine methyltransferase G9a | Q96KQ7 | G9a H3K9 monomethylation, AlphaScreen, 2 h | Potency, µM (titrated, usually from 102 µM), inactives show at the top dose activity, negative = inhibition, usual class: inhibitors | 350,000 tested, 8.8% active | AID 504332; note: potency is the fitted concentration of half-maximal effect; % is set by controls: 0 for no effect and ±100 for the full control effect; nearly all actives have a fitted effect of over 75% in size
Target sequence (Q96KQ7 913-1193 limits assumed): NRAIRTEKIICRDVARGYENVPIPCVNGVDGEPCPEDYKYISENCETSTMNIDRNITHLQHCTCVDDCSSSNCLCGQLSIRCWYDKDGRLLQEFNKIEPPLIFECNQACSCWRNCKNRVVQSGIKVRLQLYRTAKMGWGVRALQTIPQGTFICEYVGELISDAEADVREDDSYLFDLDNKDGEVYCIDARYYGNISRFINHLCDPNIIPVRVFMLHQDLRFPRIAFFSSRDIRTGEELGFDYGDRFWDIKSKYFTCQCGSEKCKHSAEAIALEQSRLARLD
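Signal arises when biotinylated H3K9 peptide, once monomethylated, bridges streptavidin donor and antibody-captured acceptor beads. Enzyme at 20 nM was preincubated 15 min with test compounds; peptide 500 nM and SAM 20 uM then reacted for 2 h.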
BAZ2B block – BAZ2B (human) inhibition | AlphaScreen BAZ2B-H3K14Ac peptide displacement | Potency, µM (highest dose often 114 µM), without a hit: top-dose activity change, negative = inhibition, most hits filed as inhibitors | 360,000 tested, 4.4% active; note: potency is the fitted concentration of half-maximal effect; % is set by controls: 0 for no effect and ±100 for the full control effect; nearly all actives have a fitted effect of over 60% in size
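Inhibition is scored as reduced AlphaScreen emission. The BAZ2B/b-H3(5-23)K14Ac complex (50 nM each) in PBS pH 7.4, 0.01% Tween-20 meets compound (up to 110 uM) for 30 min at RT before bead addition.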
HP1b chromo inh – inhibitors of HP1-beta chromodomain binding to methylated histone tails; P83916; 390,000 tested, 0.56% active; AID 540317; AlphaScreen HP1-beta / biotin-H3K9me3 peptide binding; Potency, µM (highest dose often 114 µM), for inactives: top-dose activity change, negative = inhibition, usual class: inhibitors; note: potency is the fitted concentration of half-maximal effect; nearly all actives have a fitted effect of over 70% in size
Target sequence (P83916 whole entry, looked up): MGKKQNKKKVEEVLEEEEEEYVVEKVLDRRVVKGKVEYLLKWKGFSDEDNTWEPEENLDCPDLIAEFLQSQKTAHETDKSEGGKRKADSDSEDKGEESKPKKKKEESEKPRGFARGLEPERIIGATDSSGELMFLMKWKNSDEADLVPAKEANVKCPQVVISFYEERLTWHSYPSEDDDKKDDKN
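HP1-beta protein (50 nM final) preincubated 30 min at room temperature with biotinylated H3(1-18)K9me3 peptide (50 nM) in PBS pH 7.4, 0.01% Tween-20, then compound added for 30 min. AlphaScreen streptavidin donor/nickel chelate acceptor beads (10 ug/mL final), 30 min dark, luminescence read.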
CtBP-E1A inh – CtBP/E1A binding inhibition | AlphaScreen GST-E1A/His-CtBP binding, 1536-well; active compounds read low | AID 651724 | activity change, % (test concentration not listed) | 340,000 tested, 0.49% active; in the data active = activity change below about -65%; inconclusive = mostly about -30% to -63%; note: % is set by controls: 0 for no effect and ±100 for the full control effect
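Homogeneous bead-based format: GST-tagged E1A captured on glutathione donor beads, His-tagged CtBP on nickel acceptor beads; compounds precede bead addition by 2 h at 37 °C.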
Six1-Eya2 inh – Six1/Eya2 interaction inhibition | Q15475+O00167 | AlphaScreen GST-Six1/His-Eya2 binding, biochemical; active compounds read low | activity change, % (no concentration beside the values) | 360,000 tested, 0.56% active | AID 651725; in the data active = activity change below about -65%; inconclusive = mostly about -30% to -63%; note: % is set by controls: 0 for no effect and ±100 for the full control effect
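GST-Six1 + His-Eya2 (5X stock: 250/500 nM); Tris pH 8.0, 300 mM NaCl, 0.05% BSA, 0.02% Tween 20; GSH donor/Ni acceptor beads; 1 h 37 °C dark; AlphaScreen readout.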
Starred values were filed as active, the others as inactive; [ ] = dose if it differs, or a comment. Unless noted, calls come from the whole dose curve; as a rule, active = well fitted inhibition curve with a large enough effect; inconclusive = small, poorly fitted or top-dose-only effect; inactive = no such curve, though single readings can be large or run the other way.

Screening CC(C)(C)C1CCc2nc(NC(=O)COc3ccc(F)cc3)sc2C1 (stereo not drawn) returned JMJD2A Tudor -16%, G9a inh 12%[59 µM], BAZ2B block -24% and HP1b chromo inh 29%.
Screening CCC1([N+](=O)[O-])COC(c2ccc(Cl)cc2)OC1 (stereo not drawn) returned JMJD2A Tudor 6%, HP1b chromo inh 52%, CtBP-E1A inh 17 and Six1-Eya2 inh 9.
`CCn1c(SCc2cccc(C(=O)O)c2)nnc1-c1ccccc1` gave JMJD2A Tudor -11%, G9a inh 56µM*, BAZ2B block -2%, HP1b chromo inh 24%, CtBP-E1A inh -1 and Six1-Eya2 inh 116.
O=C(c1nc2ccc(Cl)cn2c1CN1CCCC1)N1CCc2ccccc2C1 was read as JMJD2A Tudor inconclusive, G9a inh 79µM*, BAZ2B block inconclusive, HP1b chromo inh 9%, CtBP-E1A inh -2 and Six1-Eya2 inh -12.
`COc1ccc(-c2ccc(/C=C3/C(=N)N4C(C)=CSC4=NC3=O)o2)c([N+](=O)[O-])c1` gave JMJD2A Tudor inconclusive, G9a inh 7.1µM*, BAZ2B block inconclusive, HP1b chromo inh -30%, CtBP-E1A inh -7 and Six1-Eya2 inh -20.
`CCn1cc(C(=O)O)c(=O)c2cnc(N3CCN(C(=S)NC(=O)c4ccc(Cl)cc4)CC3)nc21` gave JMJD2A Tudor -3%[11.4 µM], G9a inh inconclusive, BAZ2B block -13%, HP1b chromo inh 50%, CtBP-E1A inh -6 and Six1-Eya2 inh -2.
CCOC(=O)c1cccc(NC(=O)Cn2nc(C)n3cccc3c2=O)c1 was read as JMJD2A Tudor 8%, G9a inh 11%[59 µM], BAZ2B block -17%, HP1b chromo inh 17%[57 µM] and Six1-Eya2 inh 0.
CCOc1cc(/C=C2/SC(=S)NC2=O)ccc1OC(=O)c1ccco1 was read as JMJD2A Tudor inconclusive, G9a inh 13µM*, BAZ2B block 40µM*, HP1b chromo inh inconclusive, CtBP-E1A inh inconclusive and Six1-Eya2 inh -29.
`O=S(=O)(c1cccc(F)c1)N1CCN(C(=S)NCc2ccccc2)CC1` gave JMJD2A Tudor -2%, G9a inh 0%, BAZ2B block -13%, HP1b chromo inh 34%, CtBP-E1A inh 0 and Six1-Eya2 inh 6.
COc1ccc2[nH]c(-c3ccc(F)cc3F)cc(=O)c2c1 was read as G9a inh 2%.
For Oc1c(-c2cc(-c3ccco3)[nH]n2)ccc2ccccc12 the results were JMJD2A Tudor inconclusive, G9a inh inconclusive, BAZ2B block inconclusive, HP1b chromo inh -22%, CtBP-E1A inh -13 and Six1-Eya2 inh -26.
`O=C(c1ccc(F)cc1)N1CCC(c2nc3ccccc3s2)CC1` gave JMJD2A Tudor -12%, G9a inh inconclusive, BAZ2B block -15% and HP1b chromo inh 32%.
For COc1cccc(Nc2nnc(SCc3cc([N+](=O)[O-])cc4c3OCOC4)s2)c1 the results were JMJD2A Tudor inconclusive, G9a inh inconclusive, BAZ2B block -35%, HP1b chromo inh 5%, CtBP-E1A inh -7 and Six1-Eya2 inh -25.
Screening CCC(C)C(=O)OC1CCC=C2C=CC(C)C(CCC3CC(O)CC(=O)O3)C21 (stereo not drawn) returned JMJD2A Tudor -19%, HP1b chromo inh 40%, CtBP-E1A inh 1 and Six1-Eya2 inh -1.
For Cc1cccc(NC(=O)C2CCN(c3nnc(C)c4c(C)n(-c5ccccc5)nc34)CC2)c1C the results were JMJD2A Tudor -8%, G9a inh -3%[59 µM], BAZ2B block -4% and HP1b chromo inh 9%.
Cc1ccc(-n2nc3c(=O)n(CC(=O)NC(C)C)nc(C)c3c2C)cc1 was read as JMJD2A Tudor 8%, G9a inh -1%[59 µM], BAZ2B block -3% and HP1b chromo inh 45%.
`COc1cc(N)ccc1NC(=O)c1cccs1` gave JMJD2A Tudor -33%, G9a inh 8.9µM*, BAZ2B block 6%, HP1b chromo inh 31%, CtBP-E1A inh -10 and Six1-Eya2 inh -13.
Screening COCCNCCCCOc1c(Cl)cc(C)cc1Br returned JMJD2A Tudor 3.2µM*, BAZ2B block 50µM*, HP1b chromo inh -17%, CtBP-E1A inh 1 and Six1-Eya2 inh 1.
Screening CCCCn1c(=N)n(CC(=O)c2ccco2)c2ccccc21 returned JMJD2A Tudor -15%, G9a inh 1%[12.7 µM], BAZ2B block -7%, HP1b chromo inh 23%, CtBP-E1A inh 8 and Six1-Eya2 inh 3.
Screening C=CC(=O)Nc1ccc(CN2C(=O)N(c3c(Cl)c(OC)cc(OC)c3Cl)Cc3cnc(NCCCCN(CC)CC)nc32)cc1 returned JMJD2A Tudor 56µM*, HP1b chromo inh inconclusive, CtBP-E1A inh -12 and Six1-Eya2 inh -6.
O=C1/C(=C/c2ccco2)N=C(N2CCCCC2)N1c1ccccc1 was read as JMJD2A Tudor -25%, G9a inh inconclusive, BAZ2B block 79µM*, HP1b chromo inh 0%, CtBP-E1A inh 19 and Six1-Eya2 inh 10.
N#Cc1ccc(/C=C/C(=O)c2ccco2)cc1 was read as JMJD2A Tudor -1%, G9a inh 14µM*, BAZ2B block -3%, HP1b chromo inh 32%, CtBP-E1A inh -4 and Six1-Eya2 inh 2.
Screening O=C(Nc1nc2n(n1)C(c1ccccc1)C=C(c1ccc(Cl)cc1)N2)c1ccco1 (stereo not drawn) returned JMJD2A Tudor inconclusive, G9a inh inconclusive, BAZ2B block 79µM* and HP1b chromo inh 11%.
For O=C1C(=O)N(CCN2CCOCC2)C(c2cccnc2)/C1=C(/O)c1ccc(Cl)cc1 (stereo not drawn) the results were JMJD2A Tudor -14%, G9a inh 50µM*, BAZ2B block -20%, HP1b chromo inh 35%, CtBP-E1A inh 5 and Six1-Eya2 inh 6.
Screening O=C(Nc1cccc(Br)c1)Nc1nc2c(s1)CCCCCC2 returned JMJD2A Tudor -8%, G9a inh -20%[59 µM], BAZ2B block 1% and HP1b chromo inh 18%[57 µM].
`CCCCN(CCCC)S(=O)(=O)c1ccc(SCC(=O)OCC)c([N+](=O)[O-])c1` gave JMJD2A Tudor inconclusive, G9a inh -8%, BAZ2B block -31%, HP1b chromo inh 79µM*, CtBP-E1A inh -17 and Six1-Eya2 inh -23.
CCN(Cc1ccccc1)Cc1c(O)ccc2oc(C)c(C(=O)Nc3ccccc3C)c12 was read as JMJD2A Tudor -29%, G9a inh inconclusive, BAZ2B block -23% and HP1b chromo inh -2%.
